We go through 16 compounds from PubChem BioAssay.

SMILES strings stand for the structures. The source made the active and inactive calls.

One experiment has as its target Albumin (Bos taurus) (UniProt P02769). The experiment in a line: compounds binding labelled BSA control protein – biochemical, small-molecule microarray, Alexa647 label, 635/667 nm fluorescence, artefact control for SMM control protein annotation, profiling panel (AID 1118).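 Further: score merges 667 nm emission intensity and signal-to-noise per printed compound spot.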 As to conditions: BSA-A647 binding, fluorescence 635 nm, higher = more signal.
Experiment [1] can be described thus: probe aXIP binding to arrayed compounds – biochemical, NeuroSMM set, 635/667 nm fluorescence, primary screen (AID 1119).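 Further: probe is the protein aXip251-270 applied at 1 µg/mL to compound-printed slides; binding of probe to printed compounds measured as 667 nm fluorescence plus signal to noise.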 As to conditions: small-molecule microarray, higher = more signal, called active from +8 up or from −8 down.
Experiment [2] can be described thus: probe aNOTCH3 binding on compound microarray – biochemical, small-molecule microarray, 635/667 nm fluorescence, primary screen (AID 1120).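 Further: probe is a biotin-tagged antibody raised against NOTCH3 rather than NOTCH3 protein; score merges spot fluorescence near 667 nm with spot signal to noise.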 As to conditions: higher = more signal.
Experiment [3] can be described thus: probe aNOTCH2 binding on compound microarray – biochemical, small-molecule microarray, 635/667 nm fluorescence, primary screen (AID 1121).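 Further: score merges feature fluorescence read at 667 nm with its signal to noise.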 As to conditions: higher = more signal.
For experiment [4], the target named is Carbonic anhydrase 2 (Homo sapiens) (UniProt P00918). The experiment in a line: compounds binding carbonic anhydrase 2 – biochemical, small-molecule microarray, Alexa647-labelled CAII, profiling panel (AID 1122). The note with it: CAII-A647 binding fluorescence, higher = more signal.
Experiment [5] in a line: COS7 lysate on small-molecule microarray, probe aHis, 635 nm (AID 1123).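 Further: z-score combines 667nm fluorescence intensity with signal-to-noise per printed compound spot.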 As to conditions: COS7 cell lysate, fluorescence, higher = more signal.
The nature of experiment [6]: probe aLAP1 signal on lysate-treated microarray – cell lysate, small-molecule microarray, COS7 lysate, primary screen (AID 1124).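 Further: lysate comes from COS7 cells expressing LAP1 and is applied at 0.3 µg/mL; score merges spot fluorescence near 667 nm with signal-to-noise over triplicate slides.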 The note with it: probe aLAP1, fluorescence, higher = more signal.
A further experiment concerns Sam68 (KHDRBS1). The experiment in a line: compounds binding KHDRBS1 protein – biochemical, small-molecule microarray, 635 nm fluorescence, primary screen (AID 1125).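 Further: score merges 667 nm channel intensity with signal to noise over triplicate slides.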 As to conditions: higher = more signal.
For experiment [7], the system named is Chordin-like protein 2 (CHRDL2). The experiment in a line: compounds binding chordin-like 2 – biochemical, small-molecule microarray, 635 nm fluorescence, primary screen (AID 1126).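 Further: printed compound slides probed with Chrdl2 protein at 4 µg/mL for 1 h at 4 C; score merges 667 nm emission intensity with signal to noise over three replicate slides.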 The note with it: fluorescence 635 nm, higher = more signal.
The target in experiment [8] is Concanavalin-A (Canavalia ensiformis) (UniProt P02866). The experiment in a line: compounds binding concanavalin A lectin – biochemical, small-molecule microarray, Alexa647 label, 635 nm, artefact control for SMM control protein annotation, primary screen (AID 1127).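 Further: z combines 667 nm emission intensity with signal-to-noise across three replicate slides.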 As to conditions: ConA-A647 binding fluorescence, higher = more signal.
Sequence of Concanavalin-A (Canavalia ensiformis) (P02866 whole entry, looked up): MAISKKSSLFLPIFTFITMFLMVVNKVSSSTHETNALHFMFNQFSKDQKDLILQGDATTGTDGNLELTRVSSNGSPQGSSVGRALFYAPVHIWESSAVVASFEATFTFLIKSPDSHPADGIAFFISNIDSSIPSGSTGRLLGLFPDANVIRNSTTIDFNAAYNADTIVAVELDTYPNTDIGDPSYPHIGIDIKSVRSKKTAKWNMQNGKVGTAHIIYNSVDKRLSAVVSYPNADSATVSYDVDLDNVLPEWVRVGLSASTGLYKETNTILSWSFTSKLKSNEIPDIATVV

Sequence of Albumin (Bos taurus) (P02769 whole entry, looked up): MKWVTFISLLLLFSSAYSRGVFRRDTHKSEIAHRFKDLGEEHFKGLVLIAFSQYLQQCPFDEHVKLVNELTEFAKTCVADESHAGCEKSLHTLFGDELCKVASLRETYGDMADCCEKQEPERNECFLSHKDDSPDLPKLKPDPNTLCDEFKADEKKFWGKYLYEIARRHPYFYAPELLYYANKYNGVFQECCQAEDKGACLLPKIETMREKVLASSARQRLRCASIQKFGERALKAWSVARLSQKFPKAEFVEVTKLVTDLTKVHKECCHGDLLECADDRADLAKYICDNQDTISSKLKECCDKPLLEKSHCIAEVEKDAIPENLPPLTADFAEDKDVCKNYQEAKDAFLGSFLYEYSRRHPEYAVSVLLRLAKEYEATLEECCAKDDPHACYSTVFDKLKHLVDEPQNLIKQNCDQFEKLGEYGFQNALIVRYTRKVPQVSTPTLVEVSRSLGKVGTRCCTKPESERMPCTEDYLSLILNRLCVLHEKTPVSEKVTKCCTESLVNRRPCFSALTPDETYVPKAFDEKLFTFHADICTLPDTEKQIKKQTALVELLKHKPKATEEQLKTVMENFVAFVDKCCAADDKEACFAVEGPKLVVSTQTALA

Regarding `C=C(COC)C(=O)CC[C@H](OC(=O)c1cccnc1)c1ccc(CO)o1`, the composite z-score is 0.0617 with Albumin (Bos taurus); 0.0225 in experiment [2]; -0.0569 in experiment [3]; 0.317 in experiment [4]; -0.22 in experiment [5]; -0.237 in [6]. The composite z-score in the experiment with Sam68 (KHDRBS1) is 0.558; in experiment [7] it was 0.686; in [8], 0.695. In addition, the composite Z-score in [1] is -0.496 (inactive).

As for `C=CCN1C(=O)[C@@]2(O[C@@H](CCO)[C@H]([Si](C)(C)c3ccc(OC)cc3)[C@H]2C)c2cc(N3CCOC3=O)ccc21`, the composite z-score was 0.729 with Albumin (Bos taurus); -0.0647 in experiment [2]; -0.127 in experiment [3]; 0.483 in experiment [4]; -0.617 in [5]; 0.155 in [6]. For the same compound, the composite z-score is 0.329 in the experiment on Sam68 (KHDRBS1), -0.403 in [7] and 0.993 in [8]. Moreover, in experiment [1], the composite Z-score is 0.0117 (inactive).

Consider `NC(=O)[C@H]1[C@@H]2C(=O)O[C@@H](c3ccccc3)[C@@H](c3ccccc3)N2[C@@H](c2ccc(O)cc2)[C@]12C(=O)Nc1ccc(C#CC3=CCCCC3)cc12`, for which the composite z-score is 0.396 with Albumin (Bos taurus); -0.0273 in [2]; -0.156 in experiment [3]; 0.293 in [4]; 2.13 in experiment [5]; 0.249 in [6]. Besides, the composite z-score in the experiment with Sam68 (KHDRBS1) was 0.662; in [7], -0.758; in experiment [8], 0.565. Moreover, the composite Z-score in experiment [1] is 0.224 (inactive).

Consider `CCOC(=O)C1=CC[C@@H](c2ccccc2)N(S(=O)(=O)c2ccc(C)cc2)[C@H]1c1cccc(OC)c1`, for which the composite z-score with Albumin (Bos taurus) turned out to be 0.909; in experiment [2], 0.199; in [3], 0.137; in experiment [4], 0.422; in [5], 0.899; in experiment [6] it was 0.0214. Further, the composite z-score was 1.06 with Sam68 (KHDRBS1), -0.0412 in experiment [7] and 0.913 in experiment [8]. In addition, the composite Z-score in [1] is 1.15 (inactive).

`CC(CO)N1C(=O)[C@@H]2[C@H]3C(=O)OCC=C[C@H]3OC23C=CCN(c2ccc(Cl)cc2)C(=O)[C@@H]13` (stereo not given in full): the composite z-score was -1.68 with Albumin (Bos taurus); -0.454 in experiment [2]; -0.161 in experiment [3]; 0.935 in [4]; -0.224 in experiment [5]; -0.191 in experiment [6]. Further, the composite z-score in the experiment with Sam68 (KHDRBS1) is -0.598; in experiment [7], -2.12; in experiment [8], -2.16. The composite Z-score in experiment [1] was -0.243 (inactive).

As to `COCCOC(=O)N1C(=O)[C@@]2(c3cc(C#CC4=CCCCC4)ccc31)[C@H](C(=O)N1CCCCCCC1)[C@H]1C(=O)O[C@H](c3ccccc3)[C@H](c3ccccc3)N1[C@@H]2c1ccc(OCCO)cc1`, the composite z-score with Albumin (Bos taurus) is -0.0202; in experiment [2], 0.677; in experiment [3] it was 0.0424; in [4] it was 0.399; in [5] it was 0.387; in experiment [6], 0.722. Further, the composite z-score in the experiment with Sam68 (KHDRBS1) came to 0.865; in experiment [7] it was 0.652; in experiment [8], 1.11. In addition, the composite Z-score in experiment [1] is 0.196 (inactive).

With `COCCCNC(=O)[C@@H]1c2ccccc2C(=O)N(C2Cc3ccccc3C2)[C@H]1c1ccc(CO)cc1`, the composite z-score with Albumin (Bos taurus) is -0.423; in experiment [2] it was -0.0584; in [3], -0.0772; in experiment [4], 0.724; in [5], 1.19; in experiment [6] it was 0.59. The composite z-score with Sam68 (KHDRBS1) stood at 0.749; in experiment [7], 0.573; in [8], 0.286. Further, the composite Z-score in [1] is 0.47 (inactive).

On to `[N-]=[N+]=NCc1ccccc1[C@@H]1OC(c2ccc(OCCCO)cc2)=N[C@]1(Cc1ccccc1)C(=O)NCCN1CCOCC1`, for which the composite z-score in the experiment with Albumin (Bos taurus) amounted to 0.501; in [2], 0.369; in experiment [3], 0.128; in experiment [4] it was 0.676; in experiment [5], 1.98; in experiment [6], 0.994. The composite z-score amounted to 1.18 with Sam68 (KHDRBS1), 0.325 in experiment [7] and 1.12 in [8]. Besides, the composite Z-score in [1] is -0.016 (inactive).

For the compound `CO[C@H]1O[C@H](CO)[C@@H](OC(=O)Nc2cccc(F)c2)[C@H](OC(=O)Nc2ccccc2-c2ccccc2)[C@H]1OC(=O)Nc1ccccc1-c1ccccc1`, the composite z-score is -0.8 with Albumin (Bos taurus); 0.206 in [2]; -0.0226 in experiment [3]; 0.577 in [4]; 2.33 in experiment [5]; 0.57 in experiment [6]. Besides, the composite z-score in the experiment with Sam68 (KHDRBS1) turned out to be 1.3; in experiment [7] it was 0.484; in experiment [8] it was 0.924. Moreover, the composite Z-score in experiment [1] was 0.55 (inactive).

On to `CCCCC=C[C@@H](NC(=O)c1ccccc1)c1ccccc1`, for which the composite z-score with Albumin (Bos taurus) is 0.943; in experiment [2], 0.354; in [3], -0.0785; in [4], 0.561; in experiment [5] it was 2.62; in experiment [6], 0.172. For the same compound, the composite z-score in the experiment on Sam68 (KHDRBS1) is 1.26; in experiment [7], -0.621; in experiment [8], 1.08. In experiment [1], the composite Z-score was -0.176 (inactive).

On to `COCCOC(=O)N1C(=O)[C@@]2(c3cc(C#CC4=CCCCC4)ccc31)[C@H](c1ccc(O)cc1)N1[C@H](c3ccccc3)[C@H](c3ccccc3)OC(=O)[C@H]1[C@@H]2C(=O)NC[C@H](O)c1ccccc1`, for which the composite z-score was 0.613 with Albumin (Bos taurus); 0.158 in [2]; -0.148 in experiment [3]; 0.27 in experiment [4]; 1.68 in experiment [5]; 1.02 in experiment [6]. The composite z-score in the experiment with Sam68 (KHDRBS1) came out at 1.3; in [7], 0.642; in experiment [8], 0.935. The composite Z-score in [1] is 0.225 (inactive).

Regarding `CC(=O)NCCCC[C@@H]1NC(=O)[C@@H]2C[C@H](C(=O)NCCCCCCN)[C@H](c3cccc(OCCO)c3)N2C1=O`, the composite z-score in the experiment with Albumin (Bos taurus) was 0.851; in experiment [2], -0.0682; in [3] it was -0.149; in experiment [4], 0.779; in [5], 1.72; in experiment [6] it was 1.89. Also, the composite z-score was 1.12 in the experiment with Sam68 (KHDRBS1), -0.878 in experiment [7] and 1.12 in experiment [8]. Besides, the composite Z-score in experiment [1] is 0.801 (inactive).

In the case of `COCC(=C=CC[C@@H](O)c1ccc(OCCO)cc1)CCO`, the composite z-score is -0.201 in the experiment with Albumin (Bos taurus); -0.17 in experiment [2]; -0.0859 in [3]; 0.838 in experiment [4]; 1.25 in [5]; 0.83 in experiment [6]. The values for the composite z-score (in the experiment on Sam68 (KHDRBS1); in experiment [7]; in [8]) were 0.847, 0.136 and -0.139, respectively. The composite Z-score in experiment [1] was 1.21 (inactive).

`COCCOC(=O)N1C(=O)[C@@]2(c3cc(C#CCC(C(=O)OC)C(=O)OC)ccc31)[C@H](c1ccc(O)cc1)N1[C@H](c3ccccc3)[C@H](c3ccccc3)OC(=O)[C@H]1[C@@H]2C(=O)NC[C@H](O)c1ccccc1`: the composite z-score with Albumin (Bos taurus) is 0.781; in [2], -0.196; in experiment [3] it was -0.14; in experiment [4] it was 0.63; in [5], 2.2; in experiment [6], 0.588. In addition, the composite z-score was 0.296 in the experiment on Sam68 (KHDRBS1), -0.282 in experiment [7] and 1.07 in [8]. In [1], the composite Z-score is 0.7 (inactive).

Consider `[N-]=[N+]=NC[C@H](Cc1ccccc1)NC(=O)c1ccccc1`, for which the composite z-score is 0.494 in the experiment with Albumin (Bos taurus); 0.056 in experiment [2]; -0.0783 in [3]; 0.294 in experiment [4]; 0.12 in experiment [5]; -0.0013 in [6]. Besides, the results for the composite z-score (in the experiment with Sam68 (KHDRBS1); in [7]; in [8]) were -0.258, 0.433 and -0.855, respectively. In addition, the composite Z-score in experiment [1] is -0.0662 (inactive).

As for `COC(=O)[C@@]1(Cc2ccc(F)cc2)[C@H]2c3cc(C(=O)N4CCCC4)n(C)c3C[C@H]2CN1C(=O)c1ccccc1`, the composite z-score with Albumin (Bos taurus) was determined as 0.942; in [2] it was 0.49; in [3], 0.295; in experiment [4] it was 0.76; in experiment [5], 3.32; in [6] it was 1.01. Besides, the values for the composite z-score (in the experiment on Sam68 (KHDRBS1); in experiment [7]; in [8]) were 1.31, -1.04 and 0.683, respectively. Further, the composite Z-score in experiment [1] is 0.929 (inactive).
